Activation data for one molecule are collected here from PubChem BioAssay AID602412 (Johns Hopkins Ion Channel Center, 2012).

Molecules are shown by their SMILES. The list shows a part of the results. The source made the active and inactive calls.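 How the source made its calls: active means calcium signal rise, corrected for plate position, at least 3 library SD high, with starting brightness within 5 such deviations; inactive means the rest.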

In the experiment the target is Mas-related G-protein coupled receptor member X1 (Homo sapiens) (UniProt Q96LB2). Nature of the experiment: activators of human MrgX1 calcium signaling – HEK293 cells, Fluo-4 calcium flux, confirmation (AID 602412). To be noted: MrgX1-HEK293, Fluo-4 calcium fluorescence, FDSS; at 10 µM; hits give high values. On the technique in general: A change in cytosolic calcium serves as a functional read-out for many receptors and channels.
Sequence of Mas-related G-protein coupled receptor member X1 (Homo sapiens) (Q96LB2 whole entry, looked up): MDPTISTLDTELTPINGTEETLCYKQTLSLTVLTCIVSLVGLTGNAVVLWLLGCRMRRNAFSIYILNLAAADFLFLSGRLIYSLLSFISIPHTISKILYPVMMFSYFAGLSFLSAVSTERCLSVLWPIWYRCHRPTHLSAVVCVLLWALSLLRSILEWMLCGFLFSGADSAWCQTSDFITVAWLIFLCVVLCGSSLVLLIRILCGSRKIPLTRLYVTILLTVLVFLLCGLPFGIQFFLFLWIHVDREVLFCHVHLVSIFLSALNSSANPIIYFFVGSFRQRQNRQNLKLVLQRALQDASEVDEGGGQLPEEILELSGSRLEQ

With `CCCCC(=O)N/N=C/c1c(O)n(CC)c(=S)n(CC)c1=O`, the activation was 372% (active).
